This assay in a line: anti-Giardia activity of synthetic compounds – Compounds Australia Scaffold Library subset, 24/48 h, primary screen (AID 1794835).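 On inhibition: 0% = parasite counts in DMSO vehicle wells.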 The following applies: Giardia lamblia BRIS/91/HEPU/1279 trophozoite counts, imaging, at 10 µM.
[1] abbreviates: measured here: growth inhibition at 24 h, stronger effect = higher value.

SMILES strings stand for the structures. Among all 2,500 compounds or so, about 45 (2%) were called active. No stated cut-off is given here; in the data, active means inhibition mostly above about 45% (no sharp cut-off); inactive means mostly below about 37%. The sample as a whole holds a higher share of actives than the screen did.

By inhibition is commonly meant the percentage by which the read-out fell short of the control. On to `O=C(CN1C(=O)CCCc2ccccc21)NCCc1ccco1`, for which the inhibition entry was “inactive”. For the compound `Cc1cc(-c2cc(C(=O)Nc3c(C)n(C)n(-c4ccccc4)c3=O)c3cnn(C(C)C)c3n2)c(C)o1`, the outcome was inactive. In addition, the inhibition under setting [1] turned out to be 2%. Regarding `CC1CN(C(=O)c2cc(C3CC3)nc3c2cnn3C(C)C)CC(C)O1` (configuration not stated), the inhibition result is “inactive”. In the case of `Cc1cc(-c2cc(C(=O)Nc3ccc(N4CCN(C)CC4)nc3)c3cnn(C(C)C)c3n2)c(C)o1`, the inhibition reads like this: (stronger effect = higher value) 98.2% (active); under setting [1], 95.9%. For `NC(=O)c1nonc1N`, the inhibition result is “inactive”. `Cc1ccc(CNC(=O)c2cc(-c3ccc(C)c(C)c3)n(C3CCS(=O)(=O)C3)n2)cc1` (configuration not stated): the inhibition result is “inactive”.

As for `Cc1nc2c(c(=O)n1CC(=O)Nc1cccc(F)c1)CCN(Cc1ccccc1)C2`, the result was inactive. Besides, the inhibition under setting [1] is 12%.

Turning to `Cn1cc2c(n1)c(=O)n(Cc1ccccc1)c(=O)n2CC(=O)Nc1ccc2c(c1)OCCO2`, the inhibition result was “inactive”. For `Cn1cc2c(n1)c(=O)n(Cc1ccccc1)c(=O)n2CC(=O)Nc1cccc(F)c1`, the inhibition (stronger effect = higher value) was 62.8% (active) and the inhibition under setting [1] was determined as 30.6%. Regarding `Brc1ccc(-c2nc(-c3ccc4c(c3)ncn4C3CCCC3)no2)o1`, the inhibition entry was “inactive”.

With `Cc1ccccc1NC(=O)c1c(C)oc2ncnc(N3CCCCC3)c12`, the inhibition by setting is: (stronger effect = higher value) 15.9% (inactive); under setting [1], 14.5%. Regarding `Cc1ccc(C(=O)N2CCN(S(=O)(=O)N3CCN(C)CC3)CC2)o1`, the inhibition result was “inactive”.

As to `COc1ccc(C(=O)N2c3ccccc3NC(=O)CC2C)cc1OC` (configuration not stated), the compound was called inactive. This compound also registered an inhibition under setting [1] of 2.2%. Turning to `N=C1C(=C2Nc3ccccc3S2)CC(=O)N1C1CC1`, the outcome was inactive. Moreover, the inhibition under setting [1] worked out at 2.5%. Regarding `COc1ccc(C)cc1N1C(=N)C(=C2Nc3ccccc3S2)C(c2ccccc2)C1=O` (configuration not stated), the inhibition (stronger effect = higher value) is 96.7% (active) and the inhibition under setting [1] stood at 90.2%.

Turning to `CCN(CC)CCCN1C(=O)C(O)=C(C(=O)c2cc3cccc(OC)c3o2)C1c1ccncc1` (configuration not stated), the inhibition entry is “inactive”. The same measure, in the same setting: as for `CCOc1cc(C)ccc1NC(=O)N1CCC12CCC2`, the entry is “inactive”. With `CCn1cc(CN2CCCN(C(=O)c3cc(C4CC4)on3)CC2)cn1`, the result was inactive. This compound registered an inhibition under setting [1] of 1.1%. Regarding `CN1C(=O)c2cc(NC(=O)c3ccc4c(c3)OCO4)ccc2N2CCN=C12`, the inhibition (stronger effect = higher value) was 31.6% (inactive) and the inhibition under setting [1] was 11.7%. In the same order, the values of `CCOc1ccc(C(=O)Nc2ccc3c(c2)N(C(C)C)C(=O)c2ccccc2O3)cc1` are 33.8% (inactive) and 18.7%. In the same order, the values of `Cc1ccc(C(=O)Nc2ccc3c(c2)Oc2ccccc2C(=O)N3C)cc1` are 96.8% (active) and 90.3%. Consider `O=C(NCc1cccc(F)c1)C1CCCN(c2nc3ccccc3n3cccc23)C1` (configuration not stated), for which the outcome was inactive. This compound also had an inhibition under setting [1] of 2.2%.

Consider `CNC(=O)N1C[C@@H](CN(C)C)[C@@H](C2CCN(Cc3ccccn3)CC2)C1`, for which the inhibition entry was “inactive”.

For `Cc1ccccc1NC(=O)Cn1ccc2sccc2c1=O`, for the setting “stronger effect = higher value”, the inhibition was 19.9% (inactive). Regarding `Cc1ccc(-n2c(=O)c3c(cnn3C)n(CC(=O)Nc3ccccc3C)c2=O)cc1`, the inhibition by setting is: (stronger effect = higher value) 76.9% (active); under setting [1], 53.9%. Consider `CCCCNC(=O)Cn1c(=O)c2c(C)cc(C)nc2n(-c2ccccc2)c1=O`, for which, under “stronger effect = higher value”, the inhibition is 4.4% (inactive). As for `COc1cc(OC)c(C2=CCN(C(=O)c3ccc(C)s3)CC2)c(OC)c1`, the inhibition is 59.3% (active) (stronger effect = higher value) and 23.1% under setting [1]. For the compound `COC(=O)c1ccc(C(=O)N2CCc3sccc3C2)s1`, the inhibition entry was “inactive”.

For the compound `CC(=O)c1ccc(C(=O)N2CC=C(c3ccccc3)CC2)s1`, the inhibition entry is “inactive”. For the compound `CC(=O)N1c2ccc(S(=O)(=O)N3CCOCC3)cc2CC1C(=O)NCCN1CCOCC1` (configuration not stated), the inhibition result is “inactive”. Regarding `COc1cc(NS(=O)(=O)c2ccc(C)cc2)cc2sc(NC(=O)c3ccccc3)nc12`, the inhibition reads like this: (stronger effect = higher value) 50% (active); under setting [1], 23.6%.

For `COc1ccc(NC(=O)c2cncc(NS(=O)(=O)c3ccc(C)cc3)c2)cc1`, the inhibition entry is “inactive”. The same measure, in the same setting: for `CCC(=O)Nc1nc2c(OC)cc(NS(=O)(=O)c3cc(Cl)ccc3OC)cc2s1` the value was “inactive”; for `COc1ccc(-c2noc(C3CCOCC3)n2)c(OC)c1`, “inactive”. Regarding `Cc1ccc2nc(-c3ccc(C)c(NC(=O)c4cccnc4)c3)[nH]c2c1`, the inhibition is 8.2% (inactive) (stronger effect = higher value) and 2.9% under setting [1]. In the case of `Cc1cnn(CC(C)NCc2nc(-c3ccccn3)no2)c1` (configuration not stated), for the setting “stronger effect = higher value”, the inhibition is 19.9% (inactive). Consider `Cc1ccc(-c2cc(C(=O)NCc3cn(C)nc3C)c3ccccc3n2)cc1C`, for which the result was inactive. Also, the inhibition under setting [1] was determined as 3%. `COc1cccc(-n2nnc3c(=O)n(CC(=O)N4CCCC4)cnc32)c1`: the inhibition entry was “inactive”. Same read-out and setting: for `CCOC(=O)c1ccc(S(=O)(=O)N2CCN(C3CCOC3=O)CC2)o1` (configuration not stated) the value was “inactive”; for `O=S(=O)(c1cc(-c2nc(-c3cccc(F)c3)no2)cs1)N1CCCCC1`, “inactive”. For the compound `CCN1CCN(c2ccc(-c3nc(-c4cccc(F)c4)no3)cn2)CC1`, the inhibition runs as follows: (stronger effect = higher value) 48.2% (inactive); under setting [1], 31.4%.

Turning to `Cn1nccc1-c1cccc(-c2noc(-c3cccc(F)c3)n2)c1`, the inhibition was 64.1% (active) (stronger effect = higher value) and 17.6% under setting [1]. As to `O=c1[nH]c(CN2CCC(c3nc4ccccc4o3)CC2)nc2ccsc12`, the inhibition entry was “inactive”. On to `CC(C)c1ccc(Nc2ncccc2S(=O)(=O)N2CCCC2)cc1`, for which the inhibition by setting is: (stronger effect = higher value) 57.5% (active); under setting [1], 27%. In the same order, the values of `CCOC(=O)c1cccc(Nc2ncccc2S(N)(=O)=O)c1` are 35.4% (inactive) and 14.6%. In the case of `CC(C)c1ccc(NC(=O)c2ccc(F)c(S(=O)(=O)N3CCN(c4ccccc4)CC3)c2)cc1`, the inhibition result is “inactive”.

Regarding `CC(=O)Nc1nsc(N2CCCC(C(=O)NCc3ccccc3Cl)C2)n1` (configuration not stated), the inhibition (stronger effect = higher value) was 5.9% (inactive) and the inhibition under setting [1] is 4.9%. Turning to `O=C(c1cn2ccccc2n1)N1CCN(C2CCS(=O)(=O)C2)CC1` (configuration not stated), the inhibition entry was “inactive”.

With `Cc1ccc2nc(-c3ccccc3)c(CN3CCN(C4CCS(=O)(=O)C4)CC3)n2c1` (configuration not stated), the inhibition entry was “inactive”.

As for `O=S1(=O)CCC(n2cc(-c3cnn(-c4ccccc4)c3)cn2)C1` (configuration not stated), the inhibition (stronger effect = higher value) was 66.2% (active) and the inhibition under setting [1] was found to be 45.5%. In the same order, the values of `O=C(c1ccc(F)cc1)N1CCc2[nH]nc(C(=O)N3CCN(c4ccc(F)cc4)CC3)c2C1` are 0.9% (inactive) and 2.4%. `O=C(c1ccc2c(=O)n3c(nc2c1)CCCC3)N1CC=C(c2ccccc2)CC1`: the inhibition result is “inactive”. Regarding `COc1ccccc1-c1cc(C(=O)Nc2sc(Nc3ccccc3)nc2C(N)=O)[nH]n1`, the inhibition reads like this: (stronger effect = higher value) 11.1% (inactive); under setting [1], 11.2%.

Take `Cc1cccc(C)c1NC(=O)c1cc(-c2ccccc2)nc2c1cnn2Cc1cccnc1`: the inhibition (stronger effect = higher value) was 17.5% (inactive). Consider `Cn1cc(C(=O)c2ccccc2O)cc1-c1nc2ccccc2c(=O)[nH]1`, for which the inhibition result is “inactive”. Consider `CN(C)CCn1cc(C(=O)c2cc(Cl)ccc2O)cc1-c1nc2ccccc2c(=O)[nH]1`, for which the inhibition is 85.8% (active) (stronger effect = higher value) and 45% under setting [1]. `CN(C)CCCN1C(=O)C(=O)C(=C(O)c2cc(Cl)ccc2O)C1c1ccco1` (configuration not stated): the inhibition (stronger effect = higher value) was 14.6% (inactive). Same read-out and setting: as for `Cc1noc(-c2nn(C)c3c2CN(S(=O)(=O)Cc2cccc(F)c2)CC3)n1`, the figure is 14.3% (inactive); as for `O=C(CCc1ccc(Cl)cc1Cl)N1CCCC(c2ncn[nH]2)C1` (configuration not stated), 0.4% (inactive). As for `CCCNC1=C(C(=O)Nc2ccc(F)cc2)S(=O)(=O)c2ccccc21`, the inhibition is 46.5% (inactive) (stronger effect = higher value) and 21.9% under setting [1].

Regarding `NC(=O)C1=C(Nc2ccccc2)c2ccccc2S1(=O)=O`, the inhibition by setting is: (stronger effect = higher value) 48.5% (active); under setting [1], 12.8%. In the same order, the values of `CN(C)c1nc(N(C)C)nc(N2CC(=O)N(c3ccc(Cl)c(Cl)c3)C2=N)n1` are 16% (inactive) and 9.5%.

The record behind these values is PubChem BioAssay AID1794835 (Parasite Biology Lab, Institute for Biomedicine and …, 2023).
